The structures appear in SMILES notation. Out of some 69,000 compounds screened, about 950 (1.4%) showed an effect of 50% or more. The entries come from a sample that favours strong results as a whole.

The test relates to Mycobacterium tuberculosis. Briefly: Cornell M. t heat shock assay. Also: in the data most compounds retested in dose-response had high values. It is filed as functional, organism-based. Also on record: dose or concentration left out as unconfirmed.
Consider `CO[C@H]1CN(CC2CC2)[C@@H]2CCCO[C@H]12.O=C(O)C(F)(F)F`, for which the “Percent Effect” value is recorded as 13.63%.
With `CC(c1ccccc1Cl)N(C)Cc1nc2c(cnn2C)c(=O)[nH]1` (configuration not stated) the figure was -6.582%; with `Oc1cc(C2CCCCN2Cc2cccs2)nc(-c2ccncc2)n1` (configuration not stated), -5.43%; with `Cc1oncc1C(=O)NCc1cc(=O)n2c(n1)CN(CC1CC1)CCC2.O=C(O)C(F)(F)F`, -32.57%.
The figure for `CCOC(=O)N1CCC(Nc2cc(CC)nc3c(C)c(C)nn23)CC1` is -7.891%; for `CN(C)CCN1CCC2(CC1)CN(Cc1cccnc1)C(=O)CO2.O=C(O)C(F)(F)F.O=C(O)C(F)(F)F.O=C(O)C(F)(F)F` it is 8.81%.
The figure for `Cc1cnn(C2CN(Cc3noc(C4CC4)n3)C2)c1` is 9.159%; for `CC(C)NC(=O)N1Cc2nccn2CC(COc2cccnc2)C1.O=C(O)C(F)(F)F` (configuration not stated) it is -13.64%; for `CC(c1ccc(F)cc1)N1CCN(Cc2nccn2C)CC1` (configuration not stated) it is -10.33%.
Turning to `COCCNC1(c2ccc(Cl)cc2)CCOCC1`, the “Percent Effect” value was 20.91%.
With `CC(C)c1cc(C(=O)NCC2CCCN(C(C)C)C2)n(C)n1.Cl` (configuration not stated) the figure was -0.8268%; with `O=C(O)C(F)(F)F.c1cc(COC[C@H]2CCC[C@]23CNCCO3)ccn1`, 31.7%.
The figure for `CSc1[nH]nc(NC(=O)c2ccncc2)c1C#N` is 6.331%; for `COc1ccccc1[C@@H]1CN(Cc2cc(C(C)(C)C)[nH]n2)C[C@H]1C(=O)O` it is 79.87%.
On to `Cc1ccc(C(=O)N2CCC3(CC2)COC(COc2cccnc2)C3)o1.O=C(O)C(F)(F)F` (configuration not stated), for which the “Percent Effect” value came out at -31.88%.
The figure for `CC(NC(=O)Nc1nccs1)C(=O)NC1CCCC1` (configuration not stated) is 1.171%; for `Cc1cnn(CC2CCCN2CC(=O)NC2CCOCC2)c1` (configuration not stated) it is -0.7823%.
`O=C(O)C(F)(F)F.O=S(=O)(c1cccs1)N1CC[C@H](O)[C@@H]1Cc1ccncc1`: the “Percent Effect” value is reported as -2.198%.
The figure for `CN(Cc1ccccc1OC(F)(F)F)C(=O)C1CC1` is 6.346%.
Take `CNC(=O)c1ccc(Cn2ccnc2S(C)(=O)=O)cc1`: the “Percent Effect” value turned out to be 3.305%.
The figure for `Cc1ccccc1-n1cc(-c2ccnc(N3CCCC(CN)C3)n2)cn1` (configuration not stated) is 6.089%; for `CCc1cc(N(C)Cc2ccnc(C)c2)n2nc(C)c(C)c2n1` it is 28.31%.
Consider `Cn1cc(N2C(=O)CC[C@@H]3[C@H]2CCN3CCc2ccccc2)cn1.O=C(O)C(F)(F)F.O=C(O)C(F)(F)F`, for which the “Percent Effect” value worked out at -25.96%.
With `OCc1csc(N2CCCC(COc3cccc(F)c3)C2)n1` (configuration not stated) the figure was -18.57%; with `CCOCC(=O)N1CCC(c2cc3ncccc3c(O)n2)CC1`, -9.964%.
On to `CN(Cc1noc(C2CC2)n1)C1CCN(CCc2cnn(C)c2)C1` (configuration not stated), for which the “Percent Effect” value was -5.5%.
With `Cl.O=C(O)CC1CN(Cc2ccccc2)CCO1` (configuration not stated) the figure was 70.76%; with `Cc1nc(C)n(CC2CCCN2CC(=O)Nc2cc(C(C)C)no2)n1` (configuration not stated), -40.94%.
With `CN(C)C(=O)COCC1CN(Cc2ccoc2)Cc2ncn(C)c21.O=C(O)C(F)(F)F.O=C(O)C(F)(F)F` (configuration not stated) the figure was -26.5%; with `CCN(CC)C1CCN(C(=O)c2cc3cc(C)cc(C)c3nc2C)CC1.Cl`, 6.865%; with `CC(C)c1ccc(C(CN)N2CCc3sccc3C2)cc1` (configuration not stated), 92.4%.
With `CC(C)(C)n1nc(C(=O)NC2CCN(CC(N)=O)CC2)cc1C1CC1` the figure was 19.52%.
For `Cc1cc(NCCCNc2cccnc2)n2nc(C)c(C)c2n1`, the “Percent Effect” value amounted to 90.05%.
The figure for `CC(C)COc1ccccc1C(N)CC(C)C` (configuration not stated) is -26.57%; for `CC(C)c1cc2c(s1)NC(c1ccccc1)NC2=O` (configuration not stated) it is 16.99%.
With `O=C(O)C(F)(F)F.O=C(O)C(F)(F)F.c1cncc(O[C@H]2CC[C@H]3[C@H]2OCCN3C2CCC2)c1` the figure was -41.43%; with `CCOC(=O)N1CC2(CCNCC2)c2cc(Cl)ccc21.Cl`, -1.259%.
Consider `Cc1cc(N(C)C)nc(C2CCNC2)n1.Cl.Cl` (configuration not stated), for which the “Percent Effect” value was determined as -43.84%.
Take `CCc1nc(C2CCCN2CCc2ccccn2)no1` (configuration not stated): the “Percent Effect” value came out at 107.9%.
The figure for `COCCn1cc(C(=O)N2CCCC2c2cccc(F)c2)ccc1=O` (configuration not stated) is -4.621%.
With `Cc1cc(NC2CCN(Cc3ccccn3)CC2)n2nc(C)c(C)c2n1` the figure was 3.704%.
With `CCOc1ccc(CN2CC[C@H]3CC[C@@H](C2)N3)cc1CO` the figure was -10.09%; with `CC(c1cc(F)ccc1F)N(C)CCS(=O)(=O)CCC(N)=O` (configuration not stated), 49.2%.
`CC(C)N1CCO[C@H]2CN(C(=O)c3ccccn3)C[C@H]21.O=C(O)C(F)(F)F.O=C(O)C(F)(F)F`: the “Percent Effect” value is -26.06%.
The figure for `O=C(CCc1ccccc1Cl)NS(=O)(=O)c1ccc2c(c1)OCCO2` is 62.1%.
With `CC(C)c1ncc2c(n1)CN(Cc1nc(Cc3ccccc3)no1)CC2` the figure was 21.5%.
The figure for `CCN1CCC(CC(=O)NCC(O)c2cccc(OC)c2)CC1` (configuration not stated) is 93.38%.
For `c1cc(-c2nc(CN3CCc4c(ncn4C4CC4)C3)cs2)cs1`, the “Percent Effect” value is 24.33%.
With `CCOC1COC2(CCN(CC3CCOCC3)CC2)C1.O=C(O)C(F)(F)F` (configuration not stated), the “Percent Effect” value is listed as -19.84%.
The figure for `O=C(CCCNC(=O)NCC1CCCO1)Nc1ccc(Cl)cc1` (configuration not stated) is 40.56%.
With `CN(Cc1cccc2cccnc12)C1CCS(=O)(=O)C1.O=C(O)CC(O)(CC(=O)O)C(=O)O` (configuration not stated) the figure was -10.77%; with `c1ccc(-c2cc(CN3C[C@@H]4CC[C@H](C3)N(CC3CC3)C4)on2)cc1`, 99.84%.
The figure for `O=C(NCc1cnn2cccnc12)c1cccc(CC2CCNCC2)c1` is 70.42%; for `Cc1ccc2c(c1)C1(CCNCC1)CC2OCC1CC1` (configuration not stated) it is 13.82%.
Take `COc1ccc(CN(Cc2ccccn2)Cc2cncn2C)cc1.O=C(O)CC(O)(CC(=O)O)C(=O)O`: the “Percent Effect” value was 72.33%.
Take `Cc1noc(C)c1CN1CCN(C(=O)CCn2cncn2)CC1`: the “Percent Effect” value was found to be -3.616%.
With `CCN1c2ccc(-c3cncn3CCCn3ccnc3C)cc2CC1C.Cl` (configuration not stated) the figure was 100.1%; with `COc1ccccc1NC(=O)N1CCCC1c1ccco1` (configuration not stated), 40.09%.
The figure for `CCOCCOC(C)C(=O)Nc1nccn1Cc1ccccc1` (configuration not stated) is 28.47%.
For the compound `Cc1ccc(C(=O)Nc2nc(C)no2)cc1`, the “Percent Effect” value is given as 75.29%.
Take `CC(C)NC(=O)CC1COC2(CCN(Cc3ccsc3)CC2)C1.O=C(O)C(F)(F)F` (configuration not stated): the “Percent Effect” value is given as -6.674%.
With `CSCC[C@@H](CO)Nc1ccc(-c2nc(-c3ccccc3C)no2)cn1` the figure was -15.48%; with `Cn1nccc1-c1nnn2c1COCC(CNC1CCOCC1)C2.O=C(O)C(F)(F)F.O=C(O)C(F)(F)F` (configuration not stated), 3.559%; with `Cc1nc(NC2CC2)c2c(n1)c(C)nn2C`, -10.52%.
The figure for `NCC(=O)N1CCC(c2cncc(Oc3cccnc3)n2)CC1` is -6.248%; for `O=C(CNC(=O)c1ccoc1)NCCOc1ccc2c(c1)CCC2` it is 12.38%; for `CC(C)CCN1CCc2cc(C(=O)N(C)C)c(NCC3CC3)nc2CC1.O=C(O)C(F)(F)F.O=C(O)C(F)(F)F` it is -33.33%.

These data come from ChEMBL document CHEMBL3988442, “University of Dundee, Small-Polar-MMV Screening Library” (2021).
